Sampled rows, rich in hits. Any-hit rate of the full collection: about 5.3%.
FMDV inh: blocks foot and mouth disease virus; Potency, µM (series often up to 57.9 µM), for the others: top-dose activity change, negative = inhibition, hits mostly inhibitors; 410,000 compounds, 1.2% hits; FMDV antiviral cell-based qHTS; AID 1159524; calls by dose curve; tested in HEK293T cells; also: read-out not given here; nearly all actives have a fitted effect of over 45% in size
Vaccinia Venus: vaccinia inhibition (Venus reporter); Vaccinia virus Venus reporter expression, fluorescence; Potency, µM (top dose mostly 36.5 µM), without a hit: at the highest dose activity change, negative = inhibition, hits mostly inhibitors; 330,000 compounds, 0.46% hits; calls by dose curve; tested in A549 cells; also: nearly all actives have a fitted effect of over 30% in size
HCV inh: blocks hepatitis C virus | Potency, µM (series often up to 41.8 µM), for inactives: at the highest dose activity change, negative = inhibition, most hits filed as inhibitors | Huh7.5.1 HCVcc-Cre infection, luciferase reporter, 44 h | 340,000 compounds, 3.4% hits; active = well fitted inhibition curve with a large enough effect; inconclusive = small, poorly fitted or top-dose-only effect, or another doubt; inactive = no such curve, though single readings can be large or run the other way
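Reporter virus HCVcc-Cre (~0.5 moi) infects cells exposed to compound; seeding density 1,000 cells/well with 4 h settling beforehand. Luminescence, 15 sec read, taken 44 h post-infection following a 15 min RT substrate incubation.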
MARV entry inh: Marburg virus entry inhibition. Marburg virus pseudotyped entry inhibition, cell reporter. Potency, µM (top dose mostly 37.8 µM), for the others: top-dose activity change, negative = inhibition, most hits filed as inhibitors. 300,000 compounds, 1.8% hits. AID 540276; calls by dose curve; tested in HEK293 cells
LASV entry inh: blocks Lassa virus binding to or entry into cells; Lassa virus pseudotype entry inhibition, cell reporter; Potency, µM (doses to about 37.9 µM), inactives show top-dose activity change, negative = inhibition, hits mostly inhibitors; 300,000 compounds, 1.2% hits; calls by dose curve; tested in HEK293 cells; also: nearly all actives have a fitted effect of over 50% in size
VACV mCherry inh: vaccinia inhibition (mCherry reporter). Vaccinia virus mCherry reporter infection, fluorescence. Potency, µM (highest dose often 36.5 µM), for inactives: at the highest dose activity change, negative = inhibition, usual class: inhibitors. 310,000 compounds, 0.63% hits; calls by dose curve; tested in A549 cells; also: nearly all actives have a fitted effect of over 35% in size
* marks the source's active call; other numbers are inactive results; i = inactive; ? = inconclusive; . = no result given; [ ] = another dose, or the depositor's remark. % is scaled to controls: 0 for no effect and ±100 for the full control effect; potency is read from the fitted curve at half-maximal effect.

SMILES	FMDV inh	Vaccinia Venus	HCV inh	MARV entry inh	LASV entry inh	VACV mCherry inh
Brc1ccc(-c2cn3nc4c(nc3n2)CCCC4)cc1	?	-7%	-15%	5µM*	?	i
CCOC(=O)c1ccc(NC(=O)c2oc3c(c2C)-c2nn(Cc4ccccc4Cl)cc2CC3)cc1	?	-17%	.	.	19%[46.1 µM]	-11%
O=C(Cn1cc(S(=O)(=O)N2CCN(c3ccccc3F)CC2)c2ccccc2c1=O)NCCCN1CCCCCC1	-6%	-13%	22µM*	?	5%	?
CCn1c(=O)c([N+](=O)[O-])c(N2CCSCC2)c2ccccc21	18µM*	?	14µM*	?	-1%	?
O=C(NCCc1c[nH]c2ccccc12)c1cccc(S(=O)(=O)Nc2ccccc2Cl)c1	-19%	-22%	9%	-1%	-10%	?
O=C(CSc1nnc(Cc2ccccc2)o1)N1CCc2ccccc21	11%	-14%	-18%	12%	2%	.
Cc1ccc2nc(-c3ccccc3C)c(CN(CC3CCCO3)C(=O)c3cccs3)cc2c1 (stereo not given)	-5%	-9%	.	.	.	-3%
O=C(CSc1n[nH]c(-c2ccccn2)n1)Nc1ccc(F)cc1	12%	?	?	?	10µM*	14µM*
CN(C)c1ccc(/C=C/c2cc3ccccc3c[n+]2C)cc1	.	-41%	.	.	.	-25%
CCCCN(C)C(=O)c1ccc2c(c1)N(Cc1cccc(Cl)c1)C(=O)c1ccccc1S2=O (stereo not given)	-8%	-12%	.	.	?	-16%
COc1cc(/C=C/C(=O)c2ccc(NS(=O)(=O)c3ccc(C)cc3)cc2)cc(OC)c1O	-18%	222%	?	?	?	?
CCCCC[n+]1ccn(C2=C([O-])c3ccccc3C(=O)/C2=N\S(=O)(=O)c2ccccc2)c1	?	?	?	22µM*	?	?
COc1ccc(-c2noc(-c3ccccc3C(=O)NCc3ccco3)n2)cc1OC	1%	0%	5.6µM*	?	-8%	-1%
Cc1ccc(CNC(=O)CN2CCC(C(N)=O)CC2)cc1	15%	.	-8%	8%	-12%	.
C#CCN1C(=O)C(O)(CC(=O)c2ccc(OC)c(OC)c2)c2cc(Br)ccc21 (stereo not given)	3%	-12%	.	-10%[46.1 µM]	-16%[46.1 µM]	-10%
O=C(COC(=O)c1ccc([N+](=O)[O-])o1)Nc1nc2ccccc2s1	16%	-20%	10µM*	6%[46.1 µM]	17%	-19%
COCc1c(C(=O)N2CCN(C3CCCC3)CC2)cnn1-c1ncc2c(n1)-c1ccccc1CCC2	-8%	-1%	.	.	.	-22%
CCn1c(C)nc2cc(C(=O)N/N=C/c3ccccc3C)ccc21	21%	-5%	-16%	?	?	-6%
N/C(=N\OC(=O)c1ccccc1)c1ccccn1	10µM*	-5%	14%	?	?	i
COc1ccccc1NC(=O)c1ccccc1-c1nc(-c2ccccc2OC)no1	4%	.	-24%	12µM*	?	.
COc1ccc(NS(=O)(=O)c2cc(NC(=O)Cc3c(F)cccc3Cl)ccc2OC)cc1	33%	-18%	13µM*	-30%	?	-12%
CC1CCC(C(=O)C2C(=O)C3=C(CCCC3)C2=O)CC1 (stereo not given)	.	.	.	-15%	.	.
Cc1ccc(-c2csc(N3CCC(NS(=O)(=O)c4ccc5c(c4)OCCO5)CC3)n2)cc1	?	8.9µM*	10µM*	?	?	?
CCOc1cc(CNc2ccc3c(c2)OCCO3)cc(Br)c1OCC(N)=O	.	?	-25%	-22%	-19%	-20%
Fc1ccc(Nc2nc(SCc3cccc(F)c3)nc3ccccc23)cc1	-3%	-12%	.	.	-24%[46.1 µM]	-1%
SMILES	FMDV inh	Vaccinia Venus	HCV inh	MARV entry inh	LASV entry inh	VACV mCherry inh
S=C1Cc2ccccc2N1	32µM*	.	?	.	.	.
O=c1[nH]c(CN2CCN(C/C=C/c3ccccc3)CC2)nc2cc(Cl)ccc12	-23%	-22%	14µM*	4.1µM*	1%	-29%
CCc1nnc(NC(=O)c2ccc(S(=O)(=O)N3CCc4ccccc4C3)cc2)s1	-18%	-8%	9%	29%	1%	-13%
O=C(C(=Cc1ccccc1)CN1CCCCC1)c1ccccc1	3.5µM*	?	2.2µM*	?	3.5µM*	-27%
O=C1C(C2=C(O)c3ccccc3C2=O)=Nc2ccccc21	24%	.	10µM*	?	?	.
CCCN1CCN(c2nnc(-n3cccc3C(=O)Nc3ccccc3C(F)(F)F)s2)CC1	-1%	-7%	.	.	?	-12%
COc1cc(/C=C/c2[nH]c(=O)[nH]c(=O)c2[N+](=O)[O-])ccc1OCCC(C)C	28µM*	-4%	10%	-30%[46.1 µM]	?	-7%
O=C(CSc1ncnc2[nH]ncc12)Nc1nc(-c2ccc(F)c(F)c2)cs1	14µM*	.	?	?	?	.
C=CCOc1nc(-c2ccncc2)nc2ccccc12	-19%	1%	5µM*	?	-4%	-12%
CCN(CC)C(=O)C1CCCN(Cc2ccc3ccccc3c2)C1 (stereo not given)	-10%	-12%	-18%	?	-10%[46.1 µM]	-7%
O=C(Cc1nc2ccccc2[nH]1)N1CCC(n2c(C3CCC3)nc3cccnc32)CC1	32%	0%	.	.	.	i
CC(C)[C@@H]1Cc2c(C#N)c(N)sc(=S)c2CO1	.	.	.	1%	.	.
Cc1nc(-c2cccc(NC(=O)COc3ccc(Cl)cc3)c2)cs1	?	-21%	.	13µM*	?	-7%
COc1ccc(NC(=S)N(CCC(C)C)C2CCN(C(C)C)CC2)cc1	-12%	.	?	.	.	.
Cc1ccc(NC(=O)/C=C\C(=O)N(c2ccc(C(C)C)cc2)C(C(=O)NCc2ccco2)c2ccc(F)cc2)cc1 (stereo not given)	-28%	?	.	.	-29%[46.1 µM]	?
CCC(=O)Nc1ccc(NC(=O)c2ccccn2)cn1	13%	-4%	12%	?	10µM*	-18%
CCN(CC)c1ccc(-c2nnc(SCC(=O)NCc3ccco3)n2C)cc1	.	-23%	.	.	.	-18%
CCOc1ccc(C(=O)Nc2ccc(-c3cc4ccccc4oc3=O)cc2)cc1Br	-11%	7%	.	.	11%[46.1 µM]	8%

Screens (PubChem BioAssay)
